According to PubChem BioAssay (Tox21):
Results filed as inconclusive are left out. A number with no mark means an inactive call. Calls of active or inactive are those of the source. Calls come from the whole dose curve.

Each compound was assayed against Acetylcholinesterase (Homo sapiens) (UniProt P22303) (assay: Acetylcholinesterase (AChE) small molecule antagonists: colormetric cell-based qHTS assay (AID 1347395; note: nearly all actives have a fitted effect of over 30% in size)). Details: SH-SY5Y cells AChE activity, colorimetric (Ellman); series mostly up to 115 µM; activity, negative = inhibition: at the top concentration.
Acetylcholinesterase (Homo sapiens), sequence (P22303 whole entry, looked up): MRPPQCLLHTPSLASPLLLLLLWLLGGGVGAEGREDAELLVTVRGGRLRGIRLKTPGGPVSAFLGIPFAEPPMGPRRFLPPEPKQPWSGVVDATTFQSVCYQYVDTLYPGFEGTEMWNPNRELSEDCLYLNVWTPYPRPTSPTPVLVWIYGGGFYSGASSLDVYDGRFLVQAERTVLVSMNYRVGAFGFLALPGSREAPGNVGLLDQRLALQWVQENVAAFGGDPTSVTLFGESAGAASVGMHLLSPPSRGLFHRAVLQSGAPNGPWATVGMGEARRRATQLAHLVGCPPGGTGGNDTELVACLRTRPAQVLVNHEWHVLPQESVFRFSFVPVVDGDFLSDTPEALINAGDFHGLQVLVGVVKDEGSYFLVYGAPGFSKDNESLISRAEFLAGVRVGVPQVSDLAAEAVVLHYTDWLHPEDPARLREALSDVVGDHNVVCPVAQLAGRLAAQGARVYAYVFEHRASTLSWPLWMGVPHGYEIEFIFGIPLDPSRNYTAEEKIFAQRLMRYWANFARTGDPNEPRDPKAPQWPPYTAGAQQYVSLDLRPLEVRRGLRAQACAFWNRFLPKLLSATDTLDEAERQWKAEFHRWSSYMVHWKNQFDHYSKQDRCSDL
Summary of the method: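 SH-SY5Y cells attached overnight, exposed to compound 30 min at 37 C, then given DTNB/acetylthiocholine; after 90 min at 37 C, colorimetric thiocholine read gives cellular AChE activity.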
% is set by controls: 0 for no effect and ±100 for the full control effect.

Row | SMILES | activity, negative = inhibition | Potency
1 | CC(=O)Oc1ccc2c(c1)CC[C@@H]1[C@@H]2CC[C@]2(C)[C@@H](O)CC[C@@H]12 | -1.1% [at 52.9 µM] | –
2 | CC(=O)Nc1ccc(S(=O)(=O)Nc2ccc([N+](=O)[O-])cc2)cc1 | 6% [at 52.9 µM] | –
3 | CO[Si](CCCn1c(=O)n(CCC[Si](OC)(OC)OC)c(=O)n(CCC[Si](OC)(OC)OC)c1=O)(OC)OC | 1.73% [at 52.9 µM] | –
4 | CCCCCCCOC(=O)CCC | -0.678% | –
5 | c1ccc2cc(Nc3ccc(Nc4ccc5ccccc5c4)cc3)ccc2c1 | – | inactive
6 | O=C1c2ccccc2C(=O)C1c1ccc2cc(S(=O)(=O)O)cc(S(=O)(=O)O)c2n1 | 38.9% | –
7 | CC(C)COC(=O)/C=C/c1ccccc1 | -0.804% | –
8 | O=S(=O)(O)CCO | -2.86% | –
9 | c1ccc(SSc2ccccc2)cc1 | 2.38% | –
10 | Cc1onc(-c2ccccc2)c1C(=O)Cl | 3.62% [at 52.9 µM] | –
11 | O=Cc1ccc(C(=O)O)cc1 | 0.26% | –
12 | C=CCOC(=O)/C=C\C(=O)OCC=C | 0.876% | –
13 | CCn1c2ccccc2c2ccccc21 | -0.617% | –
14 | CCOCCOCCO | 0.473% | –
15 | CCCCCCCCCCCC(=O)OC | – | inactive
16 | COCc1c(C(C)C)nc(C(C)C)c(/C=C/[C@@H](O)C[C@@H](O)CC(=O)O)c1-c1ccc(F)cc1 | 1.59% [at 52.9 µM] | –
17 | CN(C)[C@@H]1C(=O)C(C(N)=O)=C(O)[C@@]2(O)C(=O)C3=C(O)c4c(O)cccc4C[C@H]3C[C@@H]12 | 5.08% [at 52.9 µM] | –
18 | C/C=C/C(=O)N(CC)c1ccccc1C | – | inactive
19 | O=C(O)Cn1cnnn1 | 0.252% [at 52.9 µM] | –
20 | F[B-](F)(F)F | – | inactive
21 | CC(=O)[O][Al][O]C(C)=O | 4.58% | –
22 | [Cl][Sc]([Cl])[Cl] | -0.0057% | –
23 | CCOC(=O)[C@H](CCc1ccccc1)N[C@@H](C)C(=O)N1C(=O)N(C)C[C@H]1C(=O)O | 7.1% [at 52.9 µM] | –
